This note sets out measurements from PubChem BioAssay AID1259313 (Sanford-Burnham Center for Chemical Genomics, 2017).

“And” between values parts separate entries of the source, which are not always exact repeats. Equal entries are not always repeated. Among all 340,000 compounds or so, about 8,500 (2.5%) were called active. Many of the other results were omitted from the sample, so actives are more common in it than they were. Values without a mark were called inactive.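 Rule for the calls: active = melting temperature shift of at least 10% of the positive control shift, at one fixed dose; inactive = the rest.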

The experiment concerns Glutamate receptor ionotropic, NMDA 3A (GRIN3A) ligand-binding domain. Nature of the experiment: NR3A LBD thermal stabilization by compounds – biophysical, differential scanning fluorimetry, uHTS, primary screen (AID 1259313). Conditions: at 25 µM, active compounds read high, 0% = protein alone, 100% = glycine-bound protein.
Regarding `CC(=O)N1CCN(CC(C)(C)NS(=O)(=O)c2ccc(C)cc2)CC1`, the Tm shift relative to glycine control is 1.96%.

As to `CC(=O)Nc1cccc(Nc2nc(-c3cccs3)nc3ccccc23)c1`, the Tm shift relative to glycine control is 1.63%.

For `CC(=O)N1CCN(CC(=O)Nc2ccc(SC(F)F)cc2)CC1`, the Tm shift relative to glycine control is -2.44%.

`CSCCC(NC(=O)c1ccccc1)C(=O)N1CCCCCCC1` (centres undefined): the Tm shift relative to glycine control is 0.17%.

On to `CC(C)CCNC(=O)C(C)N(C(=O)Cn1nnc(-c2ccc(F)cc2)n1)C1CCCC1` (centres undefined), for which the Tm shift relative to glycine control was 22.9% (active).

In the case of `Cc1cc(C)c(C#N)c(SCS(=O)c2ccc(C(C)(C)C)cc2)n1` (centres undefined), the Tm shift relative to glycine control was 1.37%.

For the compound `CN(C(=O)CSc1nnc(-c2ccc3c(c2)OCO3)o1)C1CCS(=O)(=O)C1` (centres undefined), the Tm shift relative to glycine control was 1.73%.

On to `O=C1/C(=C\c2ccc([N+](=O)[O-])cc2)CS(=O)(=O)C/C1=C/c1ccc([N+](=O)[O-])cc1`, for which the Tm shift relative to glycine control was -9.77%.

Regarding `Cc1ccc(-n2cc3ccc([N+](=O)[O-])cc3n2)cc1`, the Tm shift relative to glycine control was 13.3% (active).

`COc1ccc(NC(=O)Nc2ccc3nsnc3c2)cc1`: the Tm shift relative to glycine control is 33.6% (active).

For the compound `COC(=O)c1cc(S(=O)(=O)N2CCN(c3cc(C)ccc3C)CC2)c[nH]1`, the Tm shift relative to glycine control was -17%.

As to `CCCC(=O)NC(=S)Nc1ccc(CN2CCOCC2)cc1`, the Tm shift relative to glycine control was 1.2%.

Take `O=C(COC(=O)c1ccccc1)Nc1ccccc1Sc1ccccc1`: the Tm shift relative to glycine control was 5.64%.

Take `O=C(NCc1ccccc1Cl)C1CCCN1S(=O)(=O)c1ccc(F)cc1` (centres undefined): the Tm shift relative to glycine control was 2.13%.

For `COc1ccc(OCC(=O)OCCN(C)C)cc1`, the Tm shift relative to glycine control is -1.53%.

As for `NS(=O)(=O)c1ccc(CCNC(=O)CN2C(=O)c3ccccc3S2(=O)=O)cc1`, the Tm shift relative to glycine control was 3.53%.

As for `Cc1cc([N+](=O)[O-])c(NC2CCCCC2)c([N+](=O)[O-])c1`, the Tm shift relative to glycine control was 1.28%.

`CCCC1=Nc2cc(C(=O)NCc3ccco3)ccc2Sc2ccccc21`: the Tm shift relative to glycine control was -20.6%.

On to `CC(=O)NCCC(=O)Nc1cc(S(=O)(=O)N2CCCCC2)ccc1Oc1cccc(C)c1`, for which the Tm shift relative to glycine control was 1.88%.

As for `CNc1ccc(SC#N)cc1`, the Tm shift relative to glycine control is -0.62%.

Regarding `Cc1ccc(CNC(=O)CCNS(=O)(=O)c2cccc3nonc23)cc1`, the Tm shift relative to glycine control was 17.3% (active).

On to `COc1ccc(Cl)cc1C=CC=Nc1ccc(S(N)(=O)=O)cc1`, for which the Tm shift relative to glycine control is -9.77%.

As for `O=C(CNC(=O)[C@@H]1Cc2ccccc2CN1)NC1CCCCC1`, the Tm shift relative to glycine control is -12.5%.

Regarding `CCN1C(=O)C(CC(=O)Nc2cc(C)ccc2C)SC1=Nc1ccc(S(N)(=O)=O)cc1` (centres undefined), the Tm shift relative to glycine control was 14.2% (active).

For the compound `O=C(CSc1ncn[nH]1)Nc1nc(-c2cccc([N+](=O)[O-])c2)cs1`, the Tm shift relative to glycine control was -2.42%.

`O=C(O)Cc1ccc(NC(=O)Nc2cccc3ccccc23)cc1`: the Tm shift relative to glycine control is -1.31%.

As to `O=S(=O)(Nc1n[nH]c(C(F)(F)F)n1)c1ccccc1`, the Tm shift relative to glycine control is -16.9%.

On to `CCC1(CC)NC(=O)N(Cc2nc3ccccc3s2)C1=O`, for which the Tm shift relative to glycine control is -0.61%.

For `CN(CCO)c1ccc(/C=N/Nc2nncc3ccccc23)cc1`, the Tm shift relative to glycine control is 3.23%.

Take `Cc1cccc(NC(=S)Nc2ccc(Cl)c(Cl)c2)c1`: the Tm shift relative to glycine control was 14.9% (active).

In the case of `O=C(C1CCCN(S(=O)(=O)c2ccccc2)C1)N1CCN(c2ccc(F)cc2)CC1` (centres undefined), the Tm shift relative to glycine control was -0.26%.

Consider `Cn1cc(S(=O)(=O)NC(c2ccccc2)c2ccccc2)c(=O)n(C)c1=O`, for which the Tm shift relative to glycine control was -0.16%.

In the case of `CC1Cc2ccccc2N1CC(=O)Nc1ccc2c(c1)OC(F)(F)O2` (centres undefined), the Tm shift relative to glycine control was -9.28%.

Turning to `COc1ccc(CNC(=O)CNC(=O)c2sc3ccccc3c2Cl)cc1OC`, the Tm shift relative to glycine control was 1.07%.

As for `COC(=O)c1cc(Oc2ccc(S(=O)(=O)N3CCOCC3)cc2[N+](=O)[O-])cc(C(=O)OC)c1`, the Tm shift relative to glycine control was 0.08%.

Regarding `COc1ccc(/C=C/C(=O)OCC(=O)NCc2cccs2)cc1OC`, the Tm shift relative to glycine control is 0.79%.

In the case of `O=C(Nc1ccnn1C1CCN(Cc2cccc(OCCO)c2)CC1)C1CCCC1`, the Tm shift relative to glycine control is 0.6%.

Consider `CC(=O)c1ccc(N2CCN(S(=O)(=O)c3ccc4c(c3)CC(=O)N4C)CC2)cc1`, for which the Tm shift relative to glycine control was 4.97%.

As for `CCOc1ccc(S(=O)(=O)Nc2nccs2)cc1`, the Tm shift relative to glycine control was -0.76%.

Consider `O=C(CCC(=O)NNc1nc2ccccc2c2nc(-c3ccccc3)nn12)NCCCN1CCCC1=O`, for which the Tm shift relative to glycine control was 0.34%.

Turning to `CC1(c2ccccc2)NC(=O)N(CC(=O)Nc2cc(Cl)ccc2N2CCOCC2)C1=O` (centres undefined), the Tm shift relative to glycine control is 0.96%.

With `O=C(Cn1c(NCCO)nc2ccccc21)c1ccc(Cl)cc1Cl`, the Tm shift relative to glycine control was -1.09%.

Regarding `Cc1ccc(S(=O)(=O)N2CCN=C2SCc2c(F)cccc2Cl)cc1`, the Tm shift relative to glycine control is 0.68%.

Regarding `O=[N+]([O-])c1ccc(N=NNc2ccc([N+](=O)[O-])cc2)cc1`, the Tm shift relative to glycine control is 4.69%.

Regarding `O=C(N/N=C/c1c[nH]c2ccccc12)c1cc2ccccc2o1`, the Tm shift relative to glycine control was 28.7% (active).

Consider `CCOc1ccc2nc(NC(=O)CSc3nc4c(c(=O)n(C)c(=O)n4C)n3CC)sc2c1`, for which the Tm shift relative to glycine control is 1.39%.

On to `CCCn1c(=O)c2c(C(F)(F)F)cc(-c3cccs3)nc2n(CCC)c1=O`, for which the Tm shift relative to glycine control was 0.77%.

Consider `Cc1ccc(S(=O)(=O)N(C)c2ccc(OCC(=O)OCc3ccc(C#N)cc3)cc2)cc1`, for which the Tm shift relative to glycine control was 12.6% (active).

As for `Cc1nn(Cc2ccc(Cl)cc2)c(Cl)c1/C=N/NC(=O)c1cccnc1`, the Tm shift relative to glycine control was -6.33%.

For `COC(=O)c1ccc(NC(=O)Nc2ccc(C)cc2)cc1`, the Tm shift relative to glycine control is 14.4% (active).

`Nc1nc(SCC(=O)Nc2ccc(Cl)cc2C(F)(F)F)n[nH]1`: the Tm shift relative to glycine control is 0.67%.

Consider `COc1ccc(-n2nc(C(=O)NCC(=O)N3CCCCCC3)c3ccccc3c2=O)cc1Cl`, for which the Tm shift relative to glycine control was -2.28%.

Turning to `Cc1ccc(-n2ncc(C(=O)NC3CC3)c2C2CCN(C(=O)OC(C)(C)C)CC2)c(C)c1`, the Tm shift relative to glycine control is 13.4% (active).

`Cc1cc2[nH]ncc2cc1NC(=S)NC(=O)c1ccccc1`: the Tm shift relative to glycine control was -2.48%.

As to `Cc1ccc(-c2cccc([C@H]3[C@@H]4C=CC[C@@H](C)[C@@H]4C(=O)N3Cc3ccccc3)c2)cc1`, the Tm shift relative to glycine control is 15.4% (active).

On to `Cc1cccc(NC(=S)N2CCC(O)CC2)c1C`, for which the Tm shift relative to glycine control is 1.31%.

Turning to `CC(C)(C)NC(=O)COc1ccc(CNc2ccc3[nH]c(=O)[nH]c3c2)cc1`, the Tm shift relative to glycine control is -1.72%.

As for `C#C[C@]1(O)CC[C@H]2[C@@H]3CCC4=CC(=O)CC[C@@H]4[C@H]3CC[C@@]21CC`, the Tm shift relative to glycine control is 1.26% and -0.79%.

For `COc1cc(NC(=O)Nc2ccc(C)cc2)cc([N+](=O)[O-])c1`, the Tm shift relative to glycine control was 32.9% (active).

Take `CN(CC1CCCN(CCc2cccc(C(F)(F)F)c2)C1)C(=O)c1ccc2nc[nH]c2c1` (centres undefined): the Tm shift relative to glycine control is 1.25%.

With `CCOc1ccc(NC(=O)c2ccc(NC(=O)COC(=O)c3ccc(NC(=O)CC#N)cc3)cc2)cc1`, the Tm shift relative to glycine control was 9.12%.

As to `Cc1ccc(S(=O)(=O)NCC(=O)N(CC(=O)NCC2CCCO2)c2cccc(F)c2)cc1` (centres undefined), the Tm shift relative to glycine control is -1.71%.

In the case of `COc1cc(NS(=O)(=O)c2ccc(NC(=S)NC(=O)c3ccc(Br)cc3)cc2)ncn1`, the Tm shift relative to glycine control was -6.1%.

On to `O=C(Nc1cccc(Cl)c1)c1cncn1-c1ccc(F)cc1`, for which the Tm shift relative to glycine control was -0.7%.
